Screening results: PubChem, several laboratories
Anthrax LF inh2 – inhibitors of Bacillus anthracis lethal factor protease; P15917; multiplex microsphere protease cleavage assay, LF; inhibition, % at 10 µM; 0.12% of 360,000 active
Target sequence (P15917 whole entry, looked up): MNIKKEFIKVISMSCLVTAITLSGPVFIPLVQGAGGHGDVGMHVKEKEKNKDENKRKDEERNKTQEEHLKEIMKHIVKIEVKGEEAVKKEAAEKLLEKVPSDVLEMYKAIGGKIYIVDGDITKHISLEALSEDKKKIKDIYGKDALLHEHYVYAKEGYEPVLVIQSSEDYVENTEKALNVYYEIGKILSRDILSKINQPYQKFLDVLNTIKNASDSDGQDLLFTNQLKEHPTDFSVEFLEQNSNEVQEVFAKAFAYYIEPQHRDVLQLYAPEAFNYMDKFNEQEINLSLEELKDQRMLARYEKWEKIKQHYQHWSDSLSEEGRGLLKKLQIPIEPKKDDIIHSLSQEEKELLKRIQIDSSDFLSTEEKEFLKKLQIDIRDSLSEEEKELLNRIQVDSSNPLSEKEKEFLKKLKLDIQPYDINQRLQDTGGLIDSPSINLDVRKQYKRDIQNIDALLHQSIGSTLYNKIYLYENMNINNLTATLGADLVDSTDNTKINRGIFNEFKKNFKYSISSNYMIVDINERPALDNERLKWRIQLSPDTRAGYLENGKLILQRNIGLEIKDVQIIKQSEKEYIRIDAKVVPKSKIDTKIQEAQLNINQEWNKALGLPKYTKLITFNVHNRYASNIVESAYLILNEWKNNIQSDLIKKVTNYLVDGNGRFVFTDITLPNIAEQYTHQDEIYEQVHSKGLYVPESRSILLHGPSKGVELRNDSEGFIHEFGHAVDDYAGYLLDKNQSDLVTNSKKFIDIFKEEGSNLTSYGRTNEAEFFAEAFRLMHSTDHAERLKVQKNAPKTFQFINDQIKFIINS
BoNT-A LC inh2 – BoNT A light chain protease inhibition. inhibition, % at 10 µM. 0.17% of 360,000 active. multiplex microsphere protease substrate cleavage, flow cytometry
BoNT-F LC inh – BoNT F light chain protease inhibition | Multiplex microsphere protease cleavage assay, flow cytometry | inhibition, % at 10 µM | 0.22% of 360,000 active; in the data active = inhibition above about 35%, passing the limit was not always enough; inconclusive = no clear call, values can overlap the other calls
GDH-TPI counter – GDH-TPI coupled enzyme inhibition counter-screen | GDH-TPI coupled enzyme counterscreen, NADH absorbance | inhibition, % at 4.8 µM | 1.2% of 360,000 active; in the data active = inhibition above about 30%
FBA Mtb inh – Mtb fructose-bisphosphate aldolase inhibition; P9WQA3; purified M. tuberculosis FBA, fluorescence read-out; 2.3% of 360,000 active; AID 588726; inhibition, % at 1 µM; in the data active = inhibition above about 27%
Autofluor counter – compound fluorescence in toxin protease inhibitor counterscreen. compound autofluorescence counterscreen, microsphere flow cytometry; stronger effect = higher value. fluorescence intensity (no concentration beside the values). 3.1% of 360,000 active. AID 624483; in the data active = fluorescence intensity above about 16000; inconclusive = no clear call, values can overlap the other calls
Numbers stand for hits; – = inactive; ? = inconclusive; · = no result given; + = active, no number. This is a sample that favours compounds with a hit; in the whole collection about 6.7% have one here. Cut-off read from the data, not from the text of the source, unless noted: active = inhibition above about 30%; inconclusive = no clear call, values can overlap the other calls; inactive = below that.

SMILES | Anthrax LF inh2 | BoNT-A LC inh2 | BoNT-F LC inh | GDH-TPI counter | FBA Mtb inh | Autofluor counter
Cc1cccc(C)c1NC(=O)C1c2ccccc2OCC(=O)N1Cc1ccco1 (stereo not drawn) | – | – | – | · | · | –
COc1ccc(NC(=O)CN(CC(=O)Nc2ccc(OC)cc2)C(C)(C)CO)cc1 | – | – | – | – | – | –
CCCc1nc2oc3c(NCCN(C)C)ncnc3c2c2c1CCCC2 | – | – | – | – | – | –
COc1ccc(C2CC3(O)NC(=O)C(C#N)(C3C)C2(C#N)C#N)cc1 (stereo not drawn) | · | · | · | – | – | ·
CC(=O)Nc1nc(-c2ccccc2)ns1 | · | · | · | – | – | ·
COc1cnc(SCc2c(Cl)cccc2Cl)nc1Cl | – | – | – | – | – | 20944
COCCn1c(=N)c(S(=O)(=O)c2ccc(F)cc2)cc2c(=O)n3cccc(C)c3nc21 | – | – | – | – | – | –
CC1=CC(c2ccccc2)=Nc2ccc(C)cc2N1 | – | – | – | – | – | –
Cn1c(SCc2nc(-c3ccccc3)no2)nnc1-c1cccs1 | – | ? | – | – | – | 20460
CS(=O)(=O)Nc1ccc(S(=O)(=O)NCCc2ccccc2)cc1 | – | – | – | – | – | 24049
CCCc1cc(=O)oc2c3c(cc(OCC(=O)N[C@@H](C)C(=O)O)c12)OC(C)(C)CC3 | – | – | – | – | + | –
CC(=NNC(=O)c1ccncc1)c1ccc(O)cc1O | – | – | – | 41 | – | –
COc1cc2c3c(cccc3c1)C(=O)N(CCN1CCCC1)C2=O | – | – | – | – | 147 | –
CCNC(=O)C(C)Sc1ccc(Cl)cc1 (stereo not drawn) | – | – | – | – | – | –
COc1cccc(CN2CCN(c3cccc(C(F)(F)F)c3)CC2)c1OC | – | – | – | – | – | 16287
COc1ccc(OC)c(S(=O)(=O)Nc2ccc(F)cc2)c1 | – | – | – | – | – | –
CC1CCN(S(=O)(=O)c2ccc(NC(=O)Cn3nnc(-c4ccccc4)n3)cc2)CC1 | – | – | – | – | – | 19646
Cc1cc(C(=O)N/N=C/c2ccc(OC(=O)c3ccccc3Br)cc2)n[nH]1 | – | – | – | – | – | –
COc1ccc(Nc2nc(-c3ccccc3)nc3ccccc23)cc1S(=O)(=O)N1CCOCC1 | – | – | – | 40 | – | –
Cc1ccc(NC(=O)c2cc(-n3cnnc3)ccc2Cl)cc1 | – | – | – | – | – | 16625
CC(=O)Nc1ccccc1-c1cccc2nccn12 | – | – | – | – | 125 | –
O=C(Nc1cccc(Br)c1)c1ccn[nH]1 | – | – | – | – | – | 21776
CCOCCOC(=O)COC(=O)c1ccccc1NC(=O)c1ccccc1 | – | – | – | – | – | –
CCCCNS(=O)(=O)CCNCc1ccco1 | – | – | – | – | – | –
COCCn1c(C)cc(/C=C2\NC(=S)N(C)C2=O)c1C | – | – | – | 36 | – | –
SMILES | Anthrax LF inh2 | BoNT-A LC inh2 | BoNT-F LC inh | GDH-TPI counter | FBA Mtb inh | Autofluor counter
O=C(CN1C(=O)CC(c2ccco2)Sc2ccccc21)Nc1ccccc1F (stereo not drawn) | – | – | – | – | – | –
COC(CNC(=O)c1ccc(Cn2c(=S)[nH]c3cc4c(cc3c2=O)OCO4)cc1)OC | – | – | – | – | – | –
O=C(Nc1ccc(C(=O)O)cc1)/C(=C\c1ccc2c(c1)OCO2)NC(=O)c1ccccc1 | – | – | – | 36.0 | – | –
CCCc1ccc2oc(C(=O)NCCN3CCCC(O)C3)c(C)c2c1 (stereo not drawn) | – | – | – | – | – | –
CCOC(=O)C(=CNc1cc(C)nn1-c1ccccc1)C(=O)OCC | – | ? | – | – | – | 21382
CN(Cc1cnn(C)c1)C(=O)C1CCC(=O)N(Cc2ccc(Cl)cc2)C1 (stereo not drawn) | – | – | – | – | – | –
O=C(NCCc1ccccc1)C(c1cccs1)N(C(=O)c1csnn1)C1CC1 (stereo not drawn) | – | ? | – | – | – | 20245
CCN(CC)CCCNC(=O)c1ccc(OCC(=O)Nc2ccccc2C(F)(F)F)c(OC)c1 | – | – | – | – | – | –
CCCc1nc(SCC(N)=O)[nH]c(=O)c1CC | – | – | – | – | – | 22995
